Measured values from the supplement of paper PMC12494721.
Counter-ions that a name gives are not always drawn.

Tests used:
Details in all cases: incubation time: 27 h, anaerobic, 37 °C;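 for the amine columns active = adjusted P below 0.05 in both replicates with a change the same way and a mean fold change under 0.8 or over 1.25; inactive = the rest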
[1] = tested on: Clostridium sporogenes DSM 1664; experiment: growth (OD595) fold change vs plate DMSO controls (fold change (ratio)); higher = more growth
How it was run: (§1)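 Anaerobic 27 h, 37 °C mGAM 96-well cultures were shaken, then read for absorbance at 595 nm. Values were blank-subtracted and corrected for compound background using 20 µM compound solutions in water. A calibration factor of 5 converted them to OD. Growth is the fold change versus the median of plate DMSO controls. Fold changes above 1.5 were set to NA, and values are the mean of 2 biological replicates.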

[2] = tested on: Escherichia coli IAI1; experiment: as above
How it was run: as §1

[3] = tested on: Klebsiella aerogenes DSM 30053; experiment: as above
How it was run: as §1

[4] = tested on: Ruminococcus gnavus DSM 108212; experiment: as above
How it was run: as §1

[5] = tested on: Klebsiella aerogenes DSM 30053; experiment: fold change of Histamine concentration vs plate DMSO controls (fold change (ratio)); higher = more amine produced, active = hit call of the paper (significant change in both replicates, either direction)
How it was run: (§2)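 Anaerobic mGAM cultures of four gut bacterial strains were grown at 37 °C for 27 h in 80 µL wells, starting at OD 0.1 before 1:1 dilution. Compounds were at 20 µM final (sweeteners 50 µM). Whole cultures were extracted with cold acetonitrile/methanol containing 0.1% formic acid and centrifuged. Amines were quantified by LC–triple-quadrupole MS (dynamic MRM) against external calibration curves and drift-corrected within batch. Each value is the fold change versus plate DMSO controls, averaged over 2 biological replicates.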

[6] = tested on: Clostridium sporogenes DSM 1664; experiment: fold change of Tryptamine concentration vs plate DMSO controls (fold change (ratio)); higher = more amine produced, active = hit call of the paper (significant change in both replicates, either direction)
How it was run: as §2

[7] = tested on: Ruminococcus gnavus DSM 108212; experiment: as above
How it was run: as §2

[8] = tested on: Escherichia coli IAI1; experiment: fold change of Putrescine concentration vs plate DMSO controls (fold change (ratio)); higher = more amine produced, active = hit call of the paper (significant change in both replicates, either direction)
How it was run: as §2

[9] = tested on: Klebsiella aerogenes DSM 30053; experiment: as above
How it was run: as §2

[10] = tested on: Escherichia coli IAI1; experiment: fold change of Cadaverine concentration vs plate DMSO controls (fold change (ratio)); higher = more amine produced, active = hit call of the paper (significant change in both replicates, either direction)
How it was run: as §2

[11] = tested on: Klebsiella aerogenes DSM 30053; experiment: as above
How it was run: as §2

[12] = tested on: Ruminococcus gnavus DSM 108212; experiment: fold change of 2-Phenylethylamine concentration vs plate DMSO controls (fold change (ratio)); higher = more amine produced, active = hit call of the paper (significant change in both replicates, either direction)
How it was run: as §2

| SMILES | growth [1] | growth [2] | growth [3] | growth [4] | fold change of Histamine concentration [5] | fold change of Tryptamine concentration [6] | fold change of Tryptamine concentration [7] | fold change of Putrescine concentration [8] | fold change of Putrescine concentration [9] | fold change of Cadaverine concentration [10] | fold change of Cadaverine concentration [11] | fold change of 2-Phenylethylamine concentration [12] |
| --- | --- | --- | --- | --- | --- | --- | --- | --- | --- | --- | --- | --- |
| Oc1ncnc2[nH]ncc12 [Allopurinol] (20 µM) | 1.03 | 0.942 | 0.974 | 1.02 | 1.03 (inactive) | 1.04 (inactive) | 1.01 (inactive) | 1.09 (inactive) | 1 (inactive) | 1.01 (inactive) | 1.01 (inactive) | 1.02 (inactive) |
| NCCNCCNCCNCCN [Tetraethylenepentamine pentahydrochloride] (20 µM) | 1 | 1.1 | 1.02 | 0.923 | 1 (inactive) | 1.03 (inactive) | 0.952 (inactive) | 1.07 (inactive) | 0.994 (inactive) | 0.955 (inactive) | 0.994 (inactive) | 0.967 (inactive) |
| CN1CCCN=C1/C=C/c1cccs1 [Pyrantel tartrate] (20 µM) | 1.14 | 1.04 | 1.1 | 1.04 | 0.952 (inactive) | 1.02 (inactive) | 1.08 (inactive) | 1.04 (inactive) | 1 (inactive) | 1.03 (inactive) | 1.02 (inactive) | 1.01 (inactive) |
| COc1cc(N)c(Cl)cc1C(=O)NC1CCN(CCCOc2ccc(F)cc2)CC1OC (centres undefined) [Cisapride] (20 µM) | 0.913 | 0.988 | 0.969 | 0.705 | 0.959 (inactive) | 0.972 (inactive) | 0.922 (inactive) | 1 (inactive) | 0.983 (inactive) | 1.02 (inactive) | 0.993 (inactive) | 0.929 (inactive) |
| CCC(NC(C)C)C(O)c1ccc(O)c(O)c1 (centres undefined) [Isoetharine mesylate salt] (20 µM) | 1.13 | 1.06 | 0.99 | 0.992 | 1 (inactive) | 0.966 (inactive) | 0.977 (inactive) | 1.11 (inactive) | 0.995 (inactive) | 0.987 (inactive) | 0.994 (inactive) | 0.92 (inactive) |
| O=C1[C@@H]2[C@H]3CC[C@H](C3)[C@@H]2C(=O)N1CCCCN1CCN(c2ncccn2)CC1 [Tandospirone] (20 µM) | 0.973 | 1.04 | 1.03 | 1.06 | 0.981 (inactive) | 0.992 (inactive) | 1.01 (inactive) | 0.989 (inactive) | 0.995 (inactive) | 1 (inactive) | 0.997 (inactive) | 1.06 (inactive) |
| CN/C(=N\CCSCc1nc[nH]c1C)NC#N [Cimetidine] (20 µM) | 1.03 | 1.02 | 1.07 | 1.18 | 0.893 (inactive) | 0.981 (inactive) | 0.997 (inactive) | 1.02 (inactive) | 0.979 (inactive) | 1.03 (inactive) | 1.01 (inactive) | 1.01 (inactive) |
| CCOC(=O)Nc1ccc2c(c1)N(C(=O)CCN1CCOCC1)c1ccccc1S2 [Moricizine hydrochloride] (20 µM) | 1.09 | 1.08 | 0.995 | 1.06 | 1 (inactive) | 0.989 (inactive) | 0.978 (inactive) | 1.03 (inactive) | 1.01 (inactive) | 1.01 (inactive) | 1 (inactive) | 1 (inactive) |
| CC[C@H](C)[C@H](NC(=O)[C@H](Cc1ccc(O)cc1)NC(=O)[C@@H](NC(=O)[C@H](CCCN=C(N)N)NC(=O)[C@@H](N)CC(=O)O)C(C)C)C(=O)N[C@@H](Cc1cnc[nH]1)C(=O)N1CCC[C@H]1C(=O)N[C@@H](Cc1ccccc1)C(=O)O [Angiotensin II (Human) Trifluoroacetic acid salt] (20 µM) | 1.02 | 1.03 | 0.987 | 0.979 | 1.01 (inactive) | 1.07 (inactive) | 1.09 (inactive) | 0.966 (inactive) | 0.983 (inactive) | 0.934 (inactive) | 0.994 (inactive) | 1.14 (inactive) |
| CC(C(O)c1ccc(O)cc1)N1CCC(Cc2ccccc2)CC1 (centres undefined) [Ifenprodil tartrate] (20 µM) | 1.02 | 1.12 | 1.03 | 0.985 | 0.977 (inactive) | 1.02 (inactive) | 1.03 (inactive) | 1.08 (inactive) | 0.973 (inactive) | 0.947 (inactive) | 1 (inactive) | 0.992 (inactive) |
| CC(c1cc2ccccc2s1)N(O)C(N)=O (centres undefined) [Zileuton] (20 µM) | 1.11 | 0.91 | 0.978 | 1.01 | 1.06 (inactive) | 0.987 (inactive) | 1.03 (inactive) | 0.86 (inactive) | 1.01 (inactive) | 1 (inactive) | 0.98 (inactive) | 1.07 (inactive) |
| NC1CCN(c2c(F)cc3c(=O)c(C(=O)O)cn(C4CC4)c3c2Cl)C1 (centres undefined) [Clinafloxacin] (20 µM) | 0.00892 | 0.0142 | 0.102 | 0.356 | 0.118 (active) | 0.0514 (active) | 0.337 (active) | 0.703 (inactive) | 0.647 (active) | 0.233 (active) | 0.942 (inactive) | 0.36 (active) |
